A selection: hits, their analogues and other compounds. The true share with any hit is near 9.3%.
SMN2 splice up: increases expression of the SMN2 splice variant | hit rate 2.8% among 210,000 | HEK293 SMN2-luciferase splicing reporter, luminescence, 30-36 h | Potency, µM (series often up to 46.1 µM), without a hit: top-dose activity change, positive = activation, actives largely listed as activators; also: % of control where 0% means no effect; nearly all actives have a fitted effect of over 55% in size
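HEK293 cells carry an SMN2 […]–luciferase reporter in which exon 7 inclusion puts luciferase in frame. Cells were plated 10-12 h before compound addition, then incubated 30-36 h at 37C. ONE-Glo luminescence was read; sodium butyrate at 4.5 mM final served as control.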
NPC1 promoter act: activates the NPC1 promoter; Huh7 NPC1 promoter luciferase reporter, 24 h; hit rate 2.4% among 320,000; Potency, µM (top dose mostly 9.22 µM), for the others: at the top dose activation, hits mostly activators; also: % of control where 0% means no effect; nearly all actives have a fitted effect of over 60% in size
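In 1536-well qHTS, Huh7 cells harboring an NPC1 promoter–luciferase construct received compound for 24 h; activation was quantified by luminescence following luciferase reagent addition.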
ELG1 repair inh: ELG1-dependent DNA repair inhibition. HEK293T ELG1-luciferase reporter, luminescence, 16 h; DNA damage induced by 5-fluorouridine. Potency, µM (highest dose often 46.1 µM), inactives show at the top dose activity change, negative = inhibition, usual class: inhibitors. hit rate 2.3% among 330,000. AID 504467; also: % is scaled to controls: 0 for no effect and ±100 for the full control effect; nearly all actives have a fitted effect of over 55% in size
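Quantitative HTS, concentration-response format. 2,000 cells/well co-treated with 5-fluorouridine and compound, 16 hr in 5% CO2 at 37 °C; ONE-Glo luminescence read after 30 min.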
Rab9 prom act: Rab9 promoter activation | Huh7 Rab9 promoter-luciferase reporter, luminescence, 24 h | Potency, µM (series often up to 9.22 µM), for the others: at the highest dose activation, negative = inhibition, actives largely listed as activators | hit rate 2.8% among 320,000 | AID 485297; also: % of control where 0% means no effect; nearly all actives have a fitted effect of over 60% in size
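Measured in stably transfected Huh7 cells bearing a Rab9 promoter–luciferase construct: 24 h compound treatment at 37 °C, followed by luminescence detection.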
FLuc modulator: firefly luciferase modulation, counter-screen for miR-21 project; P08659; purified FLuc, Km substrates, luminescence inhibition; Potency, µM (doses to about 57.5 µM), inactives show at the top dose activity change, negative = inhibition, usual class: inhibitors; hit rate 6.9% among 360,000; AID 588342;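 also: plate controls were vehicle for no effect and reference inhibitor for full effect; nearly all actives have a fitted effect of over 55% in size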
Target sequence (P08659 whole entry, looked up): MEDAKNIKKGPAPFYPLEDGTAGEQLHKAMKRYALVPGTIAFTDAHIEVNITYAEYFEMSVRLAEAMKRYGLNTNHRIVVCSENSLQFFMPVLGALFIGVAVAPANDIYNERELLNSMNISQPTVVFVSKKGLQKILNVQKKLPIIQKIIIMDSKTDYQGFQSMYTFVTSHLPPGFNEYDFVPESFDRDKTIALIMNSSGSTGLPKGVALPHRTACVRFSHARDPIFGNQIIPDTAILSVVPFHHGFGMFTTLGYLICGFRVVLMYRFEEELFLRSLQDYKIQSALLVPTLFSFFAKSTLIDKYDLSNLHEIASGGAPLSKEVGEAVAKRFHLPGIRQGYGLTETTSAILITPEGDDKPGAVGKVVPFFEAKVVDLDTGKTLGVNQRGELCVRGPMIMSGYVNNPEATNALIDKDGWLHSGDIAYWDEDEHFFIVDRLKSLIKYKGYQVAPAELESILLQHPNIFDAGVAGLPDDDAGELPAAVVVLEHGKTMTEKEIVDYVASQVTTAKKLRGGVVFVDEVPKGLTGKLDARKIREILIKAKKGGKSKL
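Biochemical qHTS of compounds, final roughly 60 µM downward over six points, against 10 nM purified firefly luciferase using Km concentrations of substrates (10 uM D-luciferin, 10 uM ATP) in Tris acetate pH 7.5 buffer; luminescence output.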
ELG1 genotox: genotoxicity induction in ELG1-luciferase HEK293T cells; HEK293T ELG1-luciferase reporter, luminescence, 16 h; Potency, µM (series often up to 46 µM), without a hit: at the highest dose activity change, positive = activation, usual class: activators; hit rate 1.3% among 330,000; also: % of control where 0% means no effect; nearly all actives have a fitted effect of over 60% in size
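Luminescence read-out: rising ELG1-luciferase signal, reflecting elevated ELG1 protein under genetic stress, flags genotoxic compounds. Cells were treated for 16 hr at 37 °C before ONE-Glo detection.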
* hit, by the source's call; ? = inconclusive; / = no result given; [ ] = remark or other dose. Calls follow the shape of the dose curve; as a rule, active = well fitted curve in the direction sought with a large enough effect; inconclusive = small, poorly fitted or top-dose-only effect, or another doubt; inactive = no such curve, though single readings can be large; an effect the other way counts as inactive or inconclusive. Potency is read from the fitted curve at half-maximal effect.

SMILES	SMN2 splice up	NPC1 promoter act	ELG1 repair inh	Rab9 prom act	FLuc modulator	ELG1 genotox
COc1cccc2cc(C(=O)Nc3cccc(C)n3)c(=O)oc12	-8%	22%	?	?	0.21µM*	2.3µM*
Cc1ccc(CN2CCc3nc(SCC(=O)Nc4cccc(C)c4C)[nH]c(=O)c3C2)cc1	/	/	/	/	1%	/
O=C(COc1ccc2ccccc2c1Br)N1CCCCC1	/	4%	?	?	15µM*	18µM*
Cc1cccn2cc(-c3cccc(NC(=O)C(C)C)c3)nc12	?	/	/	/	11µM*	/
CC(=O)Nc1cccc(-c2nc(-c3ccccc3)no2)c1	/	/	/	/	2.4µM*	/
Cc1ccc(NC(=O)Nc2ccc(F)c(Cl)c2)cc1	13µM*	?	?	?	4.3µM*	8%
COc1ccc(N2C(=O)CCC(C(=O)O)C2c2ccc(F)cc2)cc1 (centres undefined)	-15%	-1%	-19%	4%	-2%	1%
c1ccc2nc(-c3nccs3)ccc2c1	17%	24%	?	?	13µM*	?
COc1ccc(-c2nc(Cn3c(SCc4ccc(C)cc4)nc4cccnc43)c(C)o2)cc1OC	/	/	/	/	6µM*	/
COc1ccc(S(=O)(=O)CCC(=O)O)cc1	17%	-4%	12%	-4%	-1%	-3%
CC(C)N(C(=O)CSc1nnc(NC(=O)c2ccco2)s1)C(C)C	-5%	-4%	5%	-4%	-18%	0%
O=C(Cc1cccc2ccccc12)N/N=C1\CCCc2ccccc21	-45%	-1%	?	-2%	8%	-2%
COc1ccccc1N1CCN(C(=S)Nc2ccc(S(=O)(=O)N3CCOCC3)cc2)CC1	/	-4%	?	-9%	-2%	-15%
CC(=O)Nc1ccc(SCC(=O)c2cc(C)n(-c3ccccc3F)c2C)cc1	-70%	?	?	23%	6µM*	?
COc1ccc(C(=O)OCC(=O)Nc2ccc(Cl)cn2)cc1	/	-1%	-10%	5%	-1%	0%
Cc1ccc(-c2nnc(-c3cc(C)on3)o2)cc1	/	0.79µM*	?	0.56µM*	1.5µM*	3.3µM*
CN(/N=C/c1ccco1)C1=NS(=O)(=O)c2ccccc21	-28%	-7%	-2%	2%	-1%	-2%
CC(c1ccco1)N(C(=O)COc1ccc(Cl)cc1Cl)c1ccccn1 (centres undefined)	14%	24%	?	?	4.3µM*	2.3µM*
COc1ccc(OC)c(S(=O)(=O)NCCS(=O)(=O)N2CCN(c3ccccc3F)CC2)c1	/	/	/	/	-7%	/
CCOc1ccc2nc(NC(=O)CSc3cn[nH]n3)sc2c1	/	2.8µM*	?	4.5µM*	2.7µM*	4.6µM*
CS(=O)(=O)C1=NSC2=NC(=O)/C(=C\c3ccc(-c4ccccc4)o3)C(=N)N21	5%	4%	15%	5%	12µM*	4%
COc1cccc2oc3cc(C#CC4(O)CCCCC4)ccc3c(=O)c12	/	0.35µM*	?	0.35µM*	0.6µM*	0.41µM*
Cc1ccc(N2C(=O)SC(N(CC(=O)O)c3cccc(C)c3)C2=O)cc1 (centres undefined)	3%	4%	?	-3%	-2%	16%
O=C(NC(=S)NCCc1ccccc1)c1ccccc1F	/	22%	?	?	?	?
CC(C)(C)SCCNC(=O)COc1ccccc1	7%	-3%	?	-4%	-7%	7%
SMILES	SMN2 splice up	NPC1 promoter act	ELG1 repair inh	Rab9 prom act	FLuc modulator	ELG1 genotox
O=C(NC1(C(F)(F)F)NC(=O)N(C2CCCCC2)C1=O)c1cccs1 (centres undefined)	-11%	0%	-1%	-4%	-2%	-3%
COc1ccc(-c2[nH]c(-c3ccc(F)cc3)nc2SCC(=O)NCc2ccco2)cc1OC	-5%	1%	18µM*	-15%	4%	-5%
CCOc1ccc2[nH]c(C)c(CN3CCOCC3)c(=O)c2c1	-2%	-4%	-3%	2%	-3%	0%
Cc1cccc(-n2c(C)cc(/C=N/O)c2C)c1	-8%	7%	13%	-2%	-13%	1%
COc1cc(/C=C/C(=O)c2ccc(F)cc2)cc(OC)c1OC	-71%	0%	?	-15%	-9%	-28%
Cc1ccc(CSc2nnc(-c3ccco3)o2)cc1	20%	?	?	4µM*	12µM*	?
O=C(Nc1cccnc1)Nc1ccc(F)c(Cl)c1	/	12%	6%	12%	24µM*	-8%
Cc1ccc(C)c(-c2cc(C(=O)Nc3cccnc3)c3ccccc3n2)c1	/	-1%	?	11%	1%	-15%
CCCCC1CCC(CCCC(C)CCC(=O)O)CC1 (centres undefined)	-8%	/	/	/	27µM*	/
Cc1ccc(OCc2ccc(-c3ccccc3)cc2)c([N+](=O)[O-])n1	/	18%	10%	21%	?	27%
CCOC(=O)C1=C(c2ccccc2)OC(N)=C(C#N)C1c1ccncc1 (centres undefined)	2%	-8%	6%	-8%	-5%	1%
Cc1nc2sc(-c3ccccc3)cc2c(=O)[nH]1	13µM*	0.63µM*	?	0.5µM*	1.3µM*	0.58µM*
N#Cc1ccc(C(=O)Nc2ccc3ccccc3c2)cc1	/	0.35µM*	?	0.45µM*	1.3µM*	?
Cc1nn(-c2ccccn2)c2c1C(c1ccccc1Cl)C1=C(N2)c2ccccc2C1=O (centres undefined)	-28%	-7%	21µM*	-9%	4%	-13%
CN1CCN(c2ncnc3c2cnn3-c2ccc(Cl)cc2)CC1	0%	?	?	0.4µM*	0.95µM*	?
Cc1ccc(N2C(=O)C3C4C=CC(C4)C3C2=O)cc1 (centres undefined)	-1%	-2%	0%	10%	?	4%
Cc1nnc(NC(=O)CSc2ccc(-c3ccco3)nn2)s1	3%	-2%	12%	2%	?	2%
CC(C)c1ccccc1NS(C)(=O)=O	/	-3%	-2%	-12%	1%	0%
Cc1c(CC(=O)N2CCN(C(=O)C3COc4ccccc4O3)CC2)c(=O)oc2cc(O)ccc12 (centres undefined)	/	-1%	0.73µM*	-5%	-1%	-7%
